# Values of other authors, collected in PubChem BioAssay AID977610.
# Screen size: about 3,600 compounds; about 3,600 (100%) were called active. No cut-off is given here; in the data, nearly all actives have Ki up to about 18000 µM. The set was probably picked from earlier hits. The list shows a part of the results. Numbered stars: 1 amine (or outer) side, 2 acyl side, 3 side chain; on linkers, the order of the positions; unused ones are H or OH. Starred links: 1 amine or outer side, 2 acyl side, 3 side chain; linkers in the order of their positions; H or OH if unused. Positions of bridges follow the written chain, without caps; N, C: chain ends. Bridge positions count the residues as written; N and C are the ends. Square brackets hold non-standard residues; d marks the D form. Residues, ends and D or L forms follow the SMILES beside them. Peptide text beside a SMILES is read from it. X2 = CC[C@H](C)[C@H](N[*:1])c1cnnn1[C@@H](C)C(=O)[*:2]; Orn(CH(NH2)2) = NC(N)NCCC[C@H](N)C(=O)O; X1 = C(CS[*:2])CN(CCCS[*:3])[*:1]
# Experiment: PubChem AID 977610
# Settings: PDB protein-ligand complexes, literature Ki
structure (smiles),measurement,setting,value
CC[C@H](C)[C@@H]1NC(=O)[C@@H]2CCCN2C(=O)[C@H](C)n2nncc2[C@H]([C@@H](C)CC)NC(=O)[C@H](CO)NC(=O)[C@H](CCCCN)NC(=O)[C@H]([C@@H](C)O)NC(=O)[C@@H](NC(=O)[C@@H](N)CCCNC(N)N)CSSC[C@@H](C(=O)N[C@@H](Cc2ccccc2)C(=O)O)NC1=O (H-[Orn(CH(NH2)2)]CTKS[X2]PICF-OH; disulfide 2-9),Ki,"protein: bovine CATIONIC TRYPSIN, PDB entry 4abj",0.034 µM (active)
NC(=O)[C@H](CCC(=O)O)NC(=O)[C@H](CCC(=O)O)NC(=O)[C@H](Cc1cc(-c2ccc(-c3cccc(Cl)c3)cc2)no1)C[P+](O)(O)c1ccc(Br)cc1,Ki,"protein: Macrophage metalloelastase (F171D mutation), PDB entry 4gql",0.00026 µM (active)
NC(=O)[C@H](CCC(=O)O)NC(=O)[C@H](CCC(=O)O)NC(=O)[C@H](Cc1cc(-c2ccccc2)no1)C[P+](O)(O)c1ccc(Br)cc1,Ki,"protein: Macrophage metalloelastase (F171D mutation), PDB entry 4gr3",0.0155 µM (active)
OC[C@@]1(F)OC[C@H](O)[C@@H](O)[C@@H]1O,Ki,"protein: ALPHA-1,4-GLUCAN LYASE ISOZYME 1, PDB entry 4amx",6500 µM (active)
OC[C@]1(F)OC[C@H](O)[C@@H](O)[C@@H]1O,Ki,"protein: ALPHA-1,4-GLUCAN LYASE ISOZYME 1, PDB entry 4amw",28300 µM (active)
NC1NN=C(S(N)(=O)=O)S1 (configuration not stated),Ki,"protein: human carbonic anhydrase II, PDB entry 2hnc",0.06 µM (active)
C[C@@H]1C[C@H]2[C@@H]3CCC4=CC(=O)C=C[C@]4(C)[C@@]3(Cl)[C@@H](O)C[C@]2(C)[C@@]1(OC(=O)c1ccco1)C(O)CCl (some centres not stated),Ki,"protein: Glucocorticoid receptor GR LBD, PDB entry 4p6w",0.0007 µM (active)
Nc1[nH]c(N)c2ccccc12,Ki,"protein: PDE10A2, PDB entry 4llj",380 µM (active)
CCCNC(=O)CN[C@@H](C(=O)N1CC[C@H]1C(=O)NCc1ccc(C(N)N)cc1)C1CCCCC1,Ki,"protein: THROMBIN, PDB entry 4bak",0.00122 µM (active)
CCNC(=O)CN[C@@H](C(=O)N1CC[C@H]1C(=O)NCc1ccc(C(N)N)cc1)C1CCCCC1,Ki,"protein: THROMBIN, PDB entry 4baq",0.00098 µM (active)
CNC(=O)CN[C@@H](C(=O)N1CC[C@H]1C(=O)NCc1ccc(C(N)N)cc1)C1CCCCC1,Ki,"protein: THROMBIN, PDB entry 4ban",0.00243 µM (active)
CC[C@H](C)[C@H](NC(C)=O)C(=O)N[C@@H](Cc1ccc(O)cc1)C(=O)N[C@@H](Cc1ccc(O)cc1)[P+](O)(O)O,Ki,"protein: Human angiotenisn converting enzyme N-domain, PDB entry 4bzs",0.075 µM (active)
O=C(N[C@@H](Cc1ccccc1)[P+](O)(O)C[C@H](Cc1cc(-c2ccccc2)no1)C(=O)N[C@@H](Cc1ccc(O)cc1)C(=O)O)OCc1ccccc1,Ki,"protein: ANGIOTENSIN-CONVERTING ENZYME, PDB entry 4ca8",0.21 µM (active)
O=C(N[C@@H](Cc1ccccc1)[P+](O)(O)C[C@@H](Cc1cc(-c2ccccc2)no1)C(=O)N[C@@H](Cc1ccc(O)cc1)C(=O)O)OCc1ccccc1,Ki,"protein: ANGIOTENSIN-CONVERTING ENZYME N-DOMAIN, PDB entry 4ca6",0.18 µM (active)
same,Ki,"protein: ANGIOTENSIN-CONVERTING ENZYME, PDB entry 4ca5",0.00041 µM (active)
same,Ki,"protein: ANGIOTENSIN-CONVERTING ENZYME, PDB entry 4ca7",0.044 µM (active)
CC(C)C[C@H](NC(=O)[C@@H]1CSSC[C@H]2C[C@H](NC(=O)CN)C(=O)N[C@@H](C)C(=O)N[C@@H](CC(C)C)C(=O)NCC(=O)N[C@@H](CCCN=C(N)N)C(=O)NCC(=O)N[C@@H](CSS2)C(=O)N[C@@H](CCC(=O)O)C(=O)N[C@@H](CC(N)=O)C(=O)N[C@@H](Cc2cnc[nH]2)C(=O)N[C@@H](CCCN=C(N)N)C(=O)N1)C(N)=O,Ki,"protein: Urokinase-type plasminogen activator, PDB entry 4os5",23.7 µM (active)
CC(C)C[C@H](NC(=O)[C@@H]1CSS[C@H]2CSSC[C@H](NC(=O)CNC(=O)[C@H](CCCN=C(N)N)NC(=O)CNC(=O)[C@H](CC(C)C)NC(=O)[C@H](C)NC(=O)[C@@H](NC(=O)CN)C2)C(=O)N[C@@H](CCC(=O)O)C(=O)N[C@@H](CC(N)=O)C(=O)N[C@@H](Cc2cnc[nH]2)C(=O)N[C@@H](CCCN=C(N)N)C(=O)N1)C(N)=O,Ki,"protein: Urokinase-type plasminogen activator, PDB entry 4os4",13.6 µM (active)
CC(C)C[C@H](NC(=O)[C@@H]1CSS[C@@H]2CSSC[C@H](NC(=O)CNC(=O)[C@H](CCCN=C(N)N)NC(=O)CNC(=O)[C@H](CC(C)C)NC(=O)[C@H](C)NC(=O)[C@@H](NC(=O)CN)C2)C(=O)N[C@@H](CCC(=O)O)C(=O)N[C@@H](CC(N)=O)C(=O)N[C@@H](Cc2cnc[nH]2)C(=O)N[C@@H](CCCN=C(N)N)C(=O)N1)C(N)=O,Ki,"protein: Urokinase-type plasminogen activator, PDB entry 4os1",2.5 µM (active)
CC(C)C[C@H](NC(=O)[C@@H]1CSSCCCN2CCCSSC[C@H](NC(=O)CNC(=O)[C@H](CCCN=C(N)N)NC(=O)CNC(=O)[C@H](CC(C)C)NC(=O)[C@H](C)NC(=O)[C@@H](NC(=O)CN)CC2=O)C(=O)N[C@@H](CCC(=O)O)C(=O)N[C@@H](CC(N)=O)C(=O)N[C@@H](Cc2cnc[nH]2)C(=O)N[C@@H](CCCN=C(N)N)C(=O)N1)C(N)=O (H-GDALGRGCENHRCL-NH2; linker 2-8-13 via X1),Ki,"protein: Urokinase-type plasminogen activator, PDB entry 4os7",24 µM (active)
C[C@@H](N)C(=O)N[C@H](C)C(=O)O (H-[dA]-[dA]-OH),Ki,"protein: vancomycin resistance D,D-dipeptidase/D,D-pentapeptidase VanXYc D59S mutant, PDB entry 4oak",59.7 µM (active)
O=c1[nH]c(=O)n([C@@H]2O[C@H](CO[P+](O)(O)O[P+](O)(O)O)[C@@H](O)[C@H]2O)cc1-c1ccc(CO)s1,Ki,"protein: Histo-blood group ABO system transferase, PDB entry 3v0p",0.53 µM (active)
O=c1[nH]c(=O)n([C@@H]2O[C@H](CO[P+](O)(O)O[P+](O)(O)O[C@H]3O[C@H](CO)[C@H](O)[C@H](O)[C@H]3O)[C@@H](O)[C@H]2O)cc1-c1ccccc1,Ki,"protein: Histo-blood group ABO system transferase, PDB entry 3v0l",3 µM (active)
N[C@](CF)(Cc1c[nH]c2ccccc12)C(=O)O,Ki,"protein: Pyridoxal-dependent decarboxylase domain protein RUMGNA-01526, PDB entry 4obv",178000 µM (active)
CN(C)CCOc1cccc(-c2ccc(Cl)cc2)c1CN1CCN(c2ccc(C(=O)NS(=O)(=O)c3ccc(NCC4CCOCC4)c([N+](=O)[O-])c3)c(Oc3ccc4[nH]ccc4c3)c2)CC1,Ki,"protein: Apoptosis regulator Bcl-2, PDB entry 4lxe",0.0001 µM (active)
same,Ki,"protein: Apoptosis regulator Bcl-2, PDB entry 4man",1e-05 µM (active)
CN1C(=O)[C@@](CCC2CCCCC2)(C[C@H]2CCC[C@@H](Nc3ccc4ccccc4n3)C2)N=C1N,Ki,"protein: Beta-secretase 1 BACE 1, PDB entry 4r95",0.014 µM (active)
COc1ccc(-c2cc(Oc3cc(C)cc(OC)c3)cc(C)n2)cc1,Ki,"protein: Macrophage migration inhibitory factor-like protein MIF, PDB entry 4p7s",0.038 µM (active)
Cc1cc(Oc2cccc(O)c2)cc(-c2ccccc2)n1,Ki,"protein: Macrophage migration inhibitory factor-like protein MIF, PDB entry 4p7m",0.039 µM (active)
COc1cc(O)c2c(c1)/C=C/C[C@H](O)[C@H](O)C(O)CCC[C@H](C)OC2=O (some centres not stated),Ki,"protein: Tak1-Tab1 fusion protein, PDB entry 4gs6",0.071 µM (active)
Cc1ncc(CO[P+](O)(O)O)c(CNc2co[nH]c2=O)c1O,Ki,"protein: methionine gamma-lyase MGL, PDB entry 4oma",68 µM (active)
CCCN1CCC(c2nc3c(C(N)=O)cccc3[nH]2)CC1,Ki,"protein: Poly [ADP-ribose] polymerase 1, PARP-1, PDB entry 2rcw",0.008 µM (active)
O=C(O)Cc1nn(Cc2nc3cc(C(F)(F)F)ccc3s2)c(=O)c2ccccc12,Ki,"protein: Lactoylglutathione lyase, PDB entry 4kyh",1.2 µM (active)
CC1(C)CCC(c2ccc(Cl)cc2)=C(CN2CCN(c3ccc(C(=O)NS(=O)(=O)c4ccc(N[C@H](CCN5CCOCC5)CSc5ccccc5)c(S(=O)(=O)C(F)(F)F)c4)cc3)CC2)C1,Ki,"protein: Apoptosis regulator Bcl-2, PDB entry 4lvt",4.4e-05 µM (active)
O=C(NS(=O)(=O)c1ccc(NC2CCOCC2)c([N+](=O)[O-])c1)c1ccc(N2CCN(CC3=C(c4ccc(Cl)cc4)CCOC3)CC2)cc1,Ki,"protein: Apoptosis regulator Bcl-2, PDB entry 4lxd",0.059 µM (active)
CC(C)C[C@H](NC(=O)[C@@H]1CSSC[C@H]2C[C@H](NC(=O)CN)C(=O)N[C@@H](CC(C)C)C(=O)NCC(=O)N[C@@H](CCCN=C(N)N)C(=O)NCC(=O)N[C@@H](CSS2)C(=O)N[C@@H](CCC(=O)O)C(=O)N[C@@H](CC(N)=O)C(=O)N[C@@H](Cc2cnc[nH]2)C(=O)N[C@@H](CCCN=C(N)N)C(=O)N1)C(N)=O,Ki,"protein: Urokinase-type plasminogen activator, PDB entry 4os6",0.36 µM (active)
CC(C)C[C@H](NC(=O)[C@@H]1CSS[C@@H]2CSSC[C@H](NC(=O)CNC(=O)[C@H](CCCN=C(N)N)NC(=O)CNC(=O)[C@H](CC(C)C)NC(=O)[C@@H](NC(=O)CN)C2)C(=O)N[C@@H](CCC(=O)O)C(=O)N[C@@H](CC(N)=O)C(=O)N[C@@H](Cc2cnc[nH]2)C(=O)N[C@@H](CCCN=C(N)N)C(=O)N1)C(N)=O,Ki,"protein: Urokinase-type plasminogen activator, PDB entry 4os2",0.2 µM (active)
CSCC[C@@H]1NC(=O)[C@H](CCCNC(N)N)NC(=O)[C@H](Cc2cnc[nH]2)NC(=O)[C@H](CC(N)=O)NC(=O)[C@H](CCC(=O)O)NC(=O)[C@H](CC(C)C)NC(=O)CNC(=O)[C@H](CCCNC(N)N)NC(=O)[C@H](Cc2c[nH]c3ccccc23)NC(=O)[C@H](CO)NC(=O)[C@@H](N)CSSC[C@@H](C(=O)O)NC1=O (H-CSW[Orn(CH(NH2)2)]GLENH[Orn(CH(NH2)2)]MC-OH; disulfide 1-12),Ki,"protein: Plasminogen activator, urokinase, PDB entry 2nwn",0.5 µM (active)
NC(=O)C[C@@H]1NC(=O)[C@@H](N)CSSC[C@@H](C(=O)NCC(=O)O)NC(=O)[C@H](CCCN=C(N)N)NC(=O)CNC1=O (H-CNGRCG-OH; disulfide 1-5),Ki,"protein: Aminopeptidase N pAPN, PDB entry 4ou3",38.7 µM (active)
"CC(C)C[C@H](NC(=O)[C@@H]1CSSC[C@H](N)C(=O)N[C@H]2CSSC[C@H](NC(=O)CNC(=O)[C@H](CCCNC(N)N)NC(=O)CNC(=O)[C@H](CC(C)C)NC2=O)C(=O)N[C@@H](CCC(=O)O)C(=O)N[C@@H](CC(N)=O)C(=O)N[C@@H](Cc2cnc[nH]2)C(=O)N[C@@H](CCCNC(N)N)C(=O)N1)C(N)=O (H-CCLG[Orn(CH(NH2)2)]GCENH[Orn(CH(NH2)2)]CL-NH2; disulfide 1-12, 2-7)",Ki,"protein: Urokinase-type plasminogen activator (C122A, N145Q mutation), PDB entry 4gly",7.7 µM (active)
O=c1cc(-c2ccc(Br)cc2)oc2ccccc12,Ki,"protein: Tankyrase-2, PDB entry 4kzu",0.313 µM (active)
C=CC[C@H](C(=O)N1CCCC[C@H]1C(=O)O[C@H](CCc1ccc(OC)c(OC)c1)c1cccc(OCC(=O)O)c1)c1cc(OC)c(OC)c(OC)c1,Ki,"protein: Peptidyl-prolyl cis-trans isomerase FKBP5 FKBP51FK1, PDB entry 4tw6",61 µM (active)
COc1ccc(CC[C@@H](OC(=O)[C@@H]2CCCCN2C(=O)[C@H](c2cc(OC)c(OC)c(OC)c2)[C@@H]2CC=CCC2)c2cccc(OCC(=O)NCc3c(O)ccc4cc5ccc(=O)cc-5oc34)c2)cc1OC,Ki,"protein: Peptidyl-prolyl cis-trans isomerase FKBP4 FKBP52FK1FK2, PDB entry 4tw8",2.61 µM (active)
COc1ccc(CC[C@@H](OC(=O)[C@@H]2CCCCN2C(=O)[C@H](c2cc(OC)c(OC)c(OC)c2)[C@@H]2C=CCCC2)c2cccc(OCCN3CCOCC3)c2)cc1OC,Ki,"protein: Peptidyl-prolyl cis-trans isomerase FKBP5 FKBP51FK1, PDB entry 4tw7",0.026 µM (active)
OC[C@H]1CNC[C@@H](O)[C@@H]1O,Ki,"protein: Beta-glucosidase 1, PDB entry 4iic",14 µM (active)
OC[C@H]1CNC[C@@H](O)[C@@H]1O[C@@H]1O[C@H](CO)[C@@H](O)[C@H](O)[C@@H]1O,Ki,"protein: GH26 beta-mannanase CjMan26C from Cellvibrio japonicus, PDB entry 4cd4",0.263 µM (active)
same,Ki,"protein: GH113 beta-mannanase AaManA from Alicyclobacillus acidocaldarius, PDB entry 4cd6",260 µM (active)
